# Test results: the supplement of paper PMC7393113
# ± gives the standard deviation of the averaged measurements.
# Test system: iBMDM (immortalised mouse bone-marrow-derived macrophages), LPS-stimulated
# Test: mitochondrial superoxide (MitoSOX fluorescence) fold increase over unstimulated control; higher = more LPS-induced mitochondrial ROS (less inhibition)
# Settings: inhibitor concentration: 500 nM; LPS: 100 ng/ml; time after LPS: 1 h
# Outline: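 Immortalised mouse bone-marrow-derived macrophages in black 96-well plates were kept in phenol-red-free 1% FCS/DMEM for 20 h, pretreated 30 min with kinase inhibitors (500 nM), loaded with 1 μM MitoSox for 10 min and then given LPS (100 ng/ml). Fluorescence at excitation/emission 510/580 nm was read on a ClarioStar plate reader every 60 min for 4 h, with wells in triplicate. Mitochondrial superoxide is given as fold induction over untreated macrophages, averaged across replicates.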
row,Compound,mitochondrial superoxide
1,Cn1cc(C2=C(c3cn(C4CCN(Cc5ccccn5)CC4)c4ccccc34)C(=O)NC2=O)c2ccccc21,1.7 ± 0.15
2,N#CC(C#N)=Cc1ccc(O)c(O)c1,1.364 ± 0.013
3,Cc1ccccc1-n1c(Cn2ncc3c(N)ncnc32)nc2cccc(C)c2c1=O,1.14 ± 0.012
4,COC[C@H]1OC(=O)c2coc3c2[C@@]1(C)C1=C(C3=O)[C@@H]2CCC(=O)[C@@]2(C)C[C@H]1OC(C)=O [Wortmannin],1.4 ± 0.084
5,CC(C)(C)c1cc(C=C(C#N)C#N)cc(Br)c1O,1.12 ± 0.029
6,CC(C)(C)c1cc(C=C(C#N)C#N)cc(C(C)(C)C)c1O [Tyrphostin 9],1.17 ± 0.033
7,CCN1CCN(C(=O)Cc2ccc(Nc3ncc(F)c(Nc4ccc(C(=O)Nc5ccccc5Cl)cc4)n3)cc2)CC1 [Aurora A Inhibitor I],1.17 ± 0.065
8,O=c1[nH]c2ccc(Cl)cc2c(N[C@@H]2CN3CCC2CC3)c1-c1nc2ccccc2[nH]1,1.2 ± 0.013

# Same assay, conditions: inhibitor concentration: 500 nM; LPS: 100 ng/ml; time after LPS: 2 h
row,Compound,mitochondrial superoxide
1,Cn1cc(C2=C(c3cn(C4CCN(Cc5ccccn5)CC4)c4ccccc34)C(=O)NC2=O)c2ccccc21,1.76 ± 0.18
2,N#CC(C#N)=Cc1ccc(O)c(O)c1,1.45 ± 0.055
3,Cc1ccccc1-n1c(Cn2ncc3c(N)ncnc32)nc2cccc(C)c2c1=O,1.25 ± 0.041
4,COC[C@H]1OC(=O)c2coc3c2[C@@]1(C)C1=C(C3=O)[C@@H]2CCC(=O)[C@@]2(C)C[C@H]1OC(C)=O [Wortmannin],1.45 ± 0.05
5,CC(C)(C)c1cc(C=C(C#N)C#N)cc(Br)c1O,1.16 ± 0.069
6,CC(C)(C)c1cc(C=C(C#N)C#N)cc(C(C)(C)C)c1O [Tyrphostin 9],1.21 ± 0.041
7,CCN1CCN(C(=O)Cc2ccc(Nc3ncc(F)c(Nc4ccc(C(=O)Nc5ccccc5Cl)cc4)n3)cc2)CC1 [Aurora A Inhibitor I],1.24 ± 0.014
8,O=c1[nH]c2ccc(Cl)cc2c(N[C@@H]2CN3CCC2CC3)c1-c1nc2ccccc2[nH]1,1.4 ± 0.045

# Same assay, conditions: inhibitor concentration: 500 nM; LPS: 100 ng/ml; time after LPS: 4 h
row,Compound,mitochondrial superoxide
1,Cn1cc(C2=C(c3cn(C4CCN(Cc5ccccn5)CC4)c4ccccc34)C(=O)NC2=O)c2ccccc21,1.92 ± 0.14
2,N#CC(C#N)=Cc1ccc(O)c(O)c1,1.666 ± 0.0094
3,Cc1ccccc1-n1c(Cn2ncc3c(N)ncnc32)nc2cccc(C)c2c1=O,1.32 ± 0.04
4,COC[C@H]1OC(=O)c2coc3c2[C@@]1(C)C1=C(C3=O)[C@@H]2CCC(=O)[C@@]2(C)C[C@H]1OC(C)=O [Wortmannin],1.78 ± 0.079
5,CC(C)(C)c1cc(C=C(C#N)C#N)cc(Br)c1O,1.11 ± 0.063
6,CC(C)(C)c1cc(C=C(C#N)C#N)cc(C(C)(C)C)c1O [Tyrphostin 9],1.275 ± 0.0071
7,CCN1CCN(C(=O)Cc2ccc(Nc3ncc(F)c(Nc4ccc(C(=O)Nc5ccccc5Cl)cc4)n3)cc2)CC1 [Aurora A Inhibitor I],1.32 ± 0.049
8,O=c1[nH]c2ccc(Cl)cc2c(N[C@@H]2CN3CCC2CC3)c1-c1nc2ccccc2[nH]1,1.68 ± 0.044
